# PubChem BioAssay (Tox21)
# Calls of active or inactive are those of the source. A call without a number means that no potency is given here. Calls follow the shape of the dose curve; as a rule, active = well fitted curve in the direction sought with a large enough effect in the repeat runs; inconclusive = weak or mixed curves; inactive = flat fitted curve, though single readings scatter.
# Assay: qHTS assay to test for compound auto fluorescence at 535 nm (green) in HepG2 cell free culture (AID 720686)
# Settings: Cell-free medium, green autofluorescence 485/535 nm; series mostly up to 46 µM
# Description: U.S. Tox21 Program National Center for Advancing Translational Sciences [NCATS] NIH Chemical Genomics Center [NCGC] U.S. Environmental Protection Agency [EPA] National Institutes of Environmental Health Sciences [NIEHS] National Toxicology Program [NTP] U.S. Food and Drug Administration [FDA] Tox21 Assay Overview: Compound auto fluorescence often interferes with screening of the compound library against various biological targets and signaling pathways. Some of these compounds may have fluorophoric properties. Such properties may interfere with the assay outputs resulting in false positives and/or negatives. To decrease such complications and ensure the compound activities are relevant in terms of biological response, the Tox21 10K compound library was screened for auto fluorescence. From the fluorophores used as reporter signals in our screening assays, the auto fluorescence equivalencies of compounds against three fluorophores have been evaluated: Triamterene, Fluorescein and Rose Bengal sodium for blue, green and red fluorescence, respectively. The fluorescence intensities were measured using Excitation/Emission wavelengths at 405/460nm, 485/535nm and 540/590nm for blue, green and red labels, respectively. This assay includes the green fluorescence data.
# Tox21 Assay Protocol Summary: 5 uL of culture medium (MEM containing 10% FBS) per well was dispensed into black wall/clear bottom 1536-well plates using a Multidrop Combi Dispenser (ThermoFisher Scientific, Waltham, MA). After 23 nL compound or DMSO vehicle was transferred into assay plate by a pintool work station (Kalypsys, San Diego, CA), fluorescence intensities in the assay plates were measured by an Envision (PerkinElmer, Shelton, CT) plate reader using three labels for measuring blue, green and red fluorescence at […] 460, 535 and 590nm respectively.
row,SMILES,Potency
1,C[C@@H]1[C@H]2Cc3ccc(O)cc3[C@]1(C)CCN2C,inactive
2,Cc1nnc2n1-c1ccc(Cl)cc1C(c1ccccc1Cl)=NC2,inactive
3,c1ccc(C2(c3ccccc3)CC2C2=NCCN2)cc1 (stereo not given),inactive
4,CC(N)Cc1ccc(O)cc1 (stereo not given),inactive
5,Cc1ccc2ccccc2c1C,inactive
6,C[C@@H](Cc1ccccc1)NCCC(c1ccccc1)c1ccccc1,inactive
7,CCC1(CC)C(=O)NC(=O)N(C)C1=O,inactive
8,CNC(=O)Oc1ccccc1C(=O)Nc1ccccc1,inactive
9,O=P1(N(CCCl)CCCl)NC(OO)CCO1 (stereo not given),inactive
10,COc1ccc2c(c1)C13CCCC[C@@H]1C(C2)N(C)CC3 (stereo not given in full),inactive
11,C=CCC1(C(C)CCC)C(=O)N=C(S)NC1=O (stereo not given),inactive
12,ClC1=C(Cl)[C@]2(Cl)[C@@H]3[C@@H](Cl)[C@H]4O[C@H]4[C@@H]3C1(Cl)C2(Cl)Cl,inactive
13,CCC(N)Cc1c[nH]c2ccccc12 (stereo not given),inactive
14,CC(C)[C@@]1(NC(=O)[C@@H]2C[C@@H]3c4cccc5[nH]cc(c45)C[C@H]3N(C)C2)O[C@@]2(O)[C@@H]3CCCN3C(=O)[C@H](Cc3ccccc3)N2C1=O,inactive
15,CCN(CC)C(=O)N[C@H]1C[C@@H]2c3cccc4[nH]cc(c34)C[C@H]2N(C)C1,inactive
16,Clc1ccc(C(Cn2ccnc2)OCc2csc3c(Cl)cccc23)c(Cl)c1 (stereo not given),inactive
17,COc1cc(OC)c(OC)cc1C=O,inactive
18,O=[N+]([O-])c1ccccc1Cl,inactive
19,C[C@@H]1[C@H](O)[C@@H](C)/C=C/C=C/CC/C=C/C=C/C=C/C=C/[C@H](O[C@H]2O[C@@H](C)[C@H](O)[C@@H](N)[C@H]2O)CC2O[C@](O)(C[C@@H](O)[C@H](O)CC[C@@H](O)C[C@@H](O)C[C@@H](O)CC(=O)O[C@H]1C)C[C@H](O)[C@H]2C(=O)O,inactive
20,CN1c2ccccc2C(NCCCCCCC(=O)O)c2ccc(Cl)cc2S1(=O)=O (stereo not given),inactive

row,SMILES,Potency
1,OC[C@@H](O)[C@H]1O[C@@H]2O[C@@H](C(Cl)(Cl)Cl)O[C@@H]2[C@H]1O,inactive
2,O.O.O.O=C([O-])C(O)C(O)C(=O)[O-].O=C([O-])C(O)C(O)C(=O)[O-].[K+].[K+].[Sb].[Sb] (stereo not given),inactive
3,CC1(C)S[C@@H]2[C@H](N)C(=O)N2[C@H]1C(=O)O,inactive
4,CCCCNC(C)(C)[P+](=O)O,inactive
5,NCC[C@H](O)C(=O)N[C@@H]1C[C@H](N)[C@@H](O[C@H]2O[C@H](CN)[C@@H](O)[C@H](O)[C@H]2N)[C@H](O[C@@H]2O[C@H](CO)[C@@H](O)[C@H]2O)[C@H]1O,inactive
6,CCCCCCCCCC(=O)O[C@H]1CC[C@H]2[C@@H]3CCC4=CC(=O)CC[C@]4(C)[C@H]3CC[C@]12C,inactive
7,Oc1c(Cl)cc(Cl)cc1Cl,inactive
8,CCC(=O)O[C@@](Cc1ccccc1)(c1ccccc1)[C@@H](C)CN(C)C,inactive
9,N#CC1(N2CCCCC2)CCCCC1,inactive
10,CC(=O)O[C@H]1CC[C@H]2[C@@H]3CCC4=CC(=O)CCC4=C3C=C[C@]12C,inactive
11,CC(=O)O[C@H]1C[C@H](O[C@H]2[C@@H](O)C[C@H](O[C@H]3[C@@H](O)C[C@H](O[C@H]4CC[C@@]5(C)[C@H](CC[C@@H]6[C@@H]5C[C@@H](O)[C@]5(C)[C@@H](C7=CC(=O)OC7)CC[C@]65O)C4)O[C@@H]3C)O[C@@H]2C)O[C@H](C)[C@H]1O[C@@H]1O[C@H](CO)[C@@H](O)[C@H](O)[C@H]1O,inactive
12,C/C(=C\c1csc(C)n1)[C@@H]1C[C@@H]2O[C@]2(C)CCC[C@H](C)[C@H](O)[C@@H](C)C(=O)C(C)(C)[C@@H](O)CC(=O)O1,inactive
13,CCC1(c2ccccc2)C(=O)NC(=O)N(C)C1=O (stereo not given),inactive
14,CN(C)CCCCCCN(C)C (tested in a mixture with another compound),inactive
15,Cc1cccc(C(C)c2cnc[nH]2)c1C (stereo not given),inactive
16,Clc1ccc2c(c1)C(c1ccccc1)=NCc1nncn1-2,inactive
17,Cc1ccccc1-n1c(C)nc2ccccc2c1=O,inactive
18,F/C(COc1ccc2c(c1)[nH]c1ccccc12)=C1/CN2CCC1CC2,inactive
19,CCCCCc1cc(O)c2c(c1)OC(C)(C)c1ccc(C)cc1-2,inactive
20,O=[N+]([O-])c1c(Cl)c(Cl)cc(Cl)c1Cl,inactive
